# Assay outcomes as filed in PubChem.
# A selection: hits, their analogues and other compounds. The true share with any hit is near 8.1%.
# Sfp inh = Sfp phosphopantetheinyl transferase inhibition | Q9F4F7 | Biochemical Sfp PPTase activity, qHTS | Potency, µM, inactives show largest response in the series, negative = inhibition, most hits filed as inhibitors | 310,000 compounds, 3.5% hits | AID 1490;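 note: the enzyme is Sfp with the accession as filed and its product quenches rhodamine fluorescence; 0% = enzyme reaction without inhibitor and -100% = no enzyme wells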
#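 Reaction rates are the 30-min fluorescence difference (ex 525, em 598 nm) in wells containing 15 nM Sfp, 5 uM rhodamine-CoA and 12.5 uM BHQ-2-YbbR at pH 7.6 with 10 mM MgCl2.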
# Gal4-VP16 FLuc = counter-screen for ROR gamma inhibitors: Gal4-VP16 reporter. Potency, µM (top dose mostly 53.6 µM), without a hit: at the highest dose activity, negative = inhibition, most hits filed as inhibitors. Drosophila S2 Gal4-VP16 UAS-luciferase, luminescence, 20 h. 310,000 compounds, 3.5% hits;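 note: Gal4-VP16 expression switched on by copper sulfate through the metallothionein promoter; % is set by controls: 0 for no effect and ±100 for the full control effect; nearly all actives have a fitted effect of over 50% in size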
# Epigenetic reg = epigenetic control regulation, reporter derepression | Potency, µM (doses to about 53.9 µM), without a hit: at the top dose GFP activation, actives largely listed as activators | murine LDR cells, GFP reporter derepression, 30 h | 280,000 compounds, 0.2% hits; note: % of control where 0% means no effect; nearly all actives have a fitted effect of over 60% in size
#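 In this reporter-derepression format, murine cells bearing a silenced integrated CMV-GFP locus incubate with test compound (30 h, 37 C), then are washed and imaged; fluorescent objects of 20–120 um count as induced cells.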
# RORgamma inh = blocks mouse ROR gamma transcriptional activity; 310,000 compounds, 5.4% hits; P51450; AID 2551; Drosophila S2 Gal4-RORgamma UAS-luciferase reporter, 20 h; Potency, µM (highest dose often 53.6 µM), without a hit: top-dose activity change, negative = inhibition, usual class: inhibitors; note: % is set by controls: 0 for no effect and ±100 for the full control effect; nearly all actives have a fitted effect of over 60% in size
# Target sequence (P51450 whole entry, looked up, the tested form may be a part): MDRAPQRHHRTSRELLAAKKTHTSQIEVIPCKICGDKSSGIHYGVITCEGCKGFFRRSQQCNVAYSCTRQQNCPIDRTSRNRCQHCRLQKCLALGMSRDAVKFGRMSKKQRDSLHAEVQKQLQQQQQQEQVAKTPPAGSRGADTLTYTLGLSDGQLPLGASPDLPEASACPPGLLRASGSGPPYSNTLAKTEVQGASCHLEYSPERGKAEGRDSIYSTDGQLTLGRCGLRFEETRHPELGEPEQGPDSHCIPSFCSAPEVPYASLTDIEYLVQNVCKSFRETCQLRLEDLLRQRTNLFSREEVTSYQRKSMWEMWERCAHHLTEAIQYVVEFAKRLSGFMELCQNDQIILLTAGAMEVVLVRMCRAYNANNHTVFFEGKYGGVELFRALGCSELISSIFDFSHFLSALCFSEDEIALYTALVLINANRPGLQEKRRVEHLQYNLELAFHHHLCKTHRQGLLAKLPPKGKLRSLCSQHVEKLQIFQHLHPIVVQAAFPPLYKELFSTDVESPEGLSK
#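 Using a luciferase readout, inhibitors were identified by reduced reporter activity in Drosophila cells coexpressing a copper-inducible Gal4–ROR gamma fusion and UAS-driven Photinus luciferase, incubated 20 hr after 700 uM copper sulfate.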
# PINK1 expr mod = changes PINK1 expression; PINK1 immunofluorescence, high-content cytometry, 24 h; Potency, µM (top dose mostly 76.6 µM), for the others: at the highest dose activation (PINK1 increase), actives largely listed as activators; 410,000 compounds, 0.2% hits; active = well fitted activation curve with a large enough effect; inconclusive = small, poorly fitted or top-dose-only effect; cell line not stated here; note: % of control where 0% means no effect; nearly all actives have a fitted effect of over 65% in size
#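 Measures PINK1 amount and localization on or inside mitochondria by immunofluorescence. Stable cells get compounds at 5 concentrations for 24 hours before fixation and staining; CCCP controls included.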
# ClpP mod = qHTS Assay for Activators of ClpP; purified B. subtilis ClpP, FRET peptide cleavage, 20 min; Potency, µM (doses to about 57.5 µM), without a hit: at the highest dose activity change, negative = active; ATP-dependent Clp protease proteolytic subunit (Bacillus subtilis (strain 168)), P80244; 340,000 compounds, 1.9% hits; active = well fitted falling curve with a large enough effect; inconclusive = small, poorly fitted or top-dose-only effect; inactive = no such curve, though single readings can be large or run the other way; note: the source files actives as falling curves though it sought activators and does not explain the sign; nearly all actives have a fitted effect of over 65% in size
# Target sequence (P80244 whole entry, looked up): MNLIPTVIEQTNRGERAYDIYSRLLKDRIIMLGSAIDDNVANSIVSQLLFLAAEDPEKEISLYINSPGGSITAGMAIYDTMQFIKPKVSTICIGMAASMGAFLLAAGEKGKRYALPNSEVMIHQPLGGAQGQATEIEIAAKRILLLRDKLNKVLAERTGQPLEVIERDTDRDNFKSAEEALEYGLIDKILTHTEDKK
#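 FRET quenching reversal measured ClpP activation: 10 microg/mL B. subtilis ClpP at pH 8 with the FRET-FV decapeptide, read at 430 nm after 320 nm excitation. The 20-min minus 0-min signal was scaled between DMSO/no-enzyme wells and ADEP (5.8 microM final).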
# An asterisk follows results filed as active; ? = inconclusive; nt = no result given; [ ] = another dose, or the depositor's remark. Unless noted, calls come from the whole dose curve; as a rule, active = well fitted curve in the direction sought with a large enough effect; inconclusive = small, poorly fitted or top-dose-only effect, or another doubt; inactive = no such curve, though single readings can be large; an effect the other way counts as inactive or inconclusive. Potency is the fitted concentration of half-maximal effect.
SMILES,Sfp inh,Gal4-VP16 FLuc,Epigenetic reg,RORgamma inh,PINK1 expr mod,ClpP mod
COc1cccc2c1cc1c(=O)n(CC(=O)N3CCN(c4ccc(F)cc4)CC3)nc(C)n12,nt,nt,0%,nt,0%,20µM*
Cc1ccc(NCSc2ccc(Cl)cc2)cc1,nt,nt,nt,nt,7%,nt
CN(C)c1nc(N)c2ncc(=S)[nH]c2n1,50µM*,-6%,0%,-38%,0%,nt
CCc1ccc(CNC(=O)c2ccc(NC(=O)N3CCSc4ncccc43)cc2)cc1,nt,nt,1%,nt,-2%,32µM*
CCCCC(=O)Nc1cccc(NC(=O)c2cccc([N+](=O)[O-])c2)c1,3%,3%,-5%,15%,4%,1%
CCCCC(=O)NNC(=S)NC(=O)c1cccc([N+](=O)[O-])c1,-81%,0.89µM*,1%,1µM*,-2%,-1%
CCNC(=S)N1CCc2ccccc2C1,-1%,18%,2%,-28%,1%,nt
O=C(Nc1ccc(Br)cc1)NC1CCCCCCC1,-6%,?,nt,?,?,0%
Cc1onc(-c2ccccc2)c1C(=O)n1nnc2ccccc21,-4%,-3%,1%,17%,5%,28µM*
COc1cccc(CS(=O)(=O)c2nnnn2C2CCCCC2)c1,11%,0%,-1%,1%,nt,nt
COc1ccc(OC)c(CNc2nc3ccccc3n2CCN2CCCCC2)c1,79µM*,2%,-2%,11%,6%[38.3 µM],-2%
CCc1cccc(CC)c1NC(=O)/C(C#N)=C/c1ccccc1C(F)(F)F,12%,10µM*,18%,11µM*,-2%,1%
O=C(NCCCN1CCN(c2cccc(Cl)c2)CC1)c1sc2ncccc2c1-n1cccc1,nt,nt,-2%,nt,-2%,-7%
CC(C)C1C(C#N)=C(N)SC(N)=C1C#N,?,1%,-13%,-9%,nt,-4%
c1ccc(COc2ccccc2CNC2CCCC2)cc1,-4%,-13%,0%,?,0%,nt
COc1cc2nc(N(CCCN(C)C)C(=O)c3ccc(S(=O)(=O)N4CCc5ccccc5C4)cc3)sc2cc1OC,nt,nt,nt,nt,-3%,5%
COc1ccc(OC)c(/C=N/c2oc(-c3ccco3)c(-c3ccco3)c2C#N)c1,25µM*,0%,4%,?,-3%,?
CC1(C)Cc2c(C#N)c(N3CCOCC3)nc(-c3ccccc3)c2CO1,2%,-6%,0%,?,0%,35µM*
O=C(NC(=S)Nc1ccc(Br)cc1)C1CCCCC1,2%,7.9µM*,nt,5µM*,14%,1%
CCOc1ccc(C(CCc2ccccc2)NC(=O)c2ccccc2F)cc1OCC (stereo not drawn),-2%,2%,1%,14%,11%[38.3 µM],2%
COc1ccccc1-c1nc(SCC(=O)NCc2ccccc2)c2c(=O)n(C)c(=O)n(C)c2n1,nt,nt,-3%,nt,2%,-8%
COc1ccc(/C=C(/NC(=O)c2ccccc2)C(=O)N/N=C/c2sccc2C)cc1,4%,?,-1%,13µM*,0%,nt
C=CCn1c(CCC(=O)O)ccc1-c1ccc(OC)cc1,0%,2%,1%,-24%,nt,?
CN(c1ccccc1)S(=O)(=O)c1cccc(NC(=O)CSc2nnc(N)s2)c1,8%,?,3%,?,-2%,4%
CSCC[C@H](NC(=O)c1ccc(NC[C@@H](N)CS)cc1-c1ccccc1)C(=O)O,?,-5%,nt,-3%,nt,nt
SMILES,Sfp inh,Gal4-VP16 FLuc,Epigenetic reg,RORgamma inh,PINK1 expr mod,ClpP mod
CC(=O)Nc1sc(N/N=C\c2ccccc2Cl)nc1-c1cccs1,-15%,-23%,0%,-2%,?,-13%
Cc1cc(/C=C2\SC(=S)N(Cc3ccco3)C2=O)c(C)n1-c1cccnc1,2%,?,22µM*,?,?,-4%
COc1cccc(C2CC(=O)N3CN(c4cccc(Cl)c4C)CSC3=C2C#N)c1OC (stereo not drawn),3.5µM*,-9%,0%,17%,0%,-1%
S=C(Nc1ccccc1Cl)N1CCCCCC1,16%,18%,0%,-25%,0%,nt
S=c1[nH]nc(Cc2ccc(Cl)cc2)n1-c1ccc2c(c1)OCCO2,-18%,-21%,0%,2.8µM*,2%,0%
O=C(c1ccccc1)N1N=C(c2ccc(F)cc2)CC1(O)C(F)(F)F (stereo not drawn),-1%,?,nt,?,9%,0%
COc1ccccc1C(N)=S,-16%,?,4%,16µM*,-1%,0%
CC(NC(=S)NC1CCCCC1)c1ccccc1 (stereo not drawn),17%,?,nt,-18%[1.91 µM],0%,0%
CCOc1ccc(C2C=C(c3ccc(F)cc3)Nc3ncnn32)cc1 (stereo not drawn),-7%,?,0%,13µM*,0%,-25%
O=C(O)c1cccc(NC(=O)c2ccccc2NC(=O)c2ccco2)c1,8%,1%,nt,-2%,-1%,0%
CCNC(=S)NNC(=S)NCc1ccccc1,56µM*,?,-2%,7.1µM*,0%,-3%
Cc1nc(NCc2cccnc2)c2c3c(sc2n1)CC(C)CC3 (stereo not drawn),-27%,1.8µM*,-1%,0.71µM*,0%,-8%
COC(=O)c1cccc(NC(=S)N2CCN(C)CC2)c1,5%,5%,nt,-12%,0%,13µM*
O=C(N/N=C/c1ccccc1O)C1SCCCS1,3%,5µM*,10%,0.79µM*,-1%,-24%
CC(NC(=O)c1c2c(nc3ccccc13)C(=O)N(C1CCCCC1)C2)c1ccccc1 (stereo not drawn),nt,nt,0%,nt,1%,-21%
CCC(CC)c1nnc(NC(=O)c2c(C)nn(Cc3ccccc3Cl)c2C)s1,-10%,?,-2%,11µM*,8%,1%
CCN1CNC(=S)N(c2cc(C)ccc2C)C1,10%,-29%,0%,?,-5%[38.3 µM],1%
Cc1cccc(OCC(=O)Nc2cc(C)c(C)cc2O)c1,12%,-28%,-1%,3.5µM*,nt,0%
Cc1ccc(C)c(CN2C(=O)CSc3ccc(C(=O)NCCc4ccc(Cl)cc4)cc32)c1,nt,nt,-1%,nt,7%,0%
COCCN(C(=S)Nc1cc(C)cc(C)c1)C(C)c1ccco1 (stereo not drawn),18%,4%[10 µM],0%,8.9µM*,1%,-2%
CC(=O)Nc1nonc1-c1nnc(SCc2ccc(F)cc2Cl)n1C,nt,nt,1%,nt,1%,-2%
